# Assay results taken from PubChem BioAssay.
# “And” between values parts separate entries of the source, which are not always exact repeats. Equal entries are not always repeated. The source made the active and inactive calls. Unless noted, no stated cut-off is given here; in the data, active means inhibition above about 80%; inactive means the rest.
# Columns and labels:
# [1] = growth inhibition, single agents and combos, HTB85, cell-based, BGB or cisplatin IC20 combos, synergistic combos for chromothripsis tumors (AID 1671453); conditions: HTB85 osteosarcoma cells, drug combinations, single agent, at 5 µM, stronger effect = higher value;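 further: cells exposed for 96 hours before readout; 0% = vehicle DMSO and 100% = high DMSO killing control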
# [2] = growth inhibition, single agents and combos, CRL2098, cell-based, BGB or cisplatin IC20 combos, synergistic combos for chromothripsis tumors (AID 1671454); conditions: CRL2098 osteosarcoma cells, drug combinations, stronger effect = higher value;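 further: cells exposed for 96 h before readout; 0% = vehicle DMSO and 100% = killing by high DMSO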
# [3] = growth inhibition, single agents and combos, HD-MB03, cell-based, BGB or cisplatin IC20 combos, synergistic combos for chromothripsis tumors (AID 1671455; in the data active means inhibition above about 83%;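 further: 0% = vehicle DMSO and 100% = high DMSO as cytotoxic control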); conditions: HD-MB03 medulloblastoma cells, stronger effect = higher value
# [4] = growth inhibition, single agents and combos, UWB1.289, cell-based, BGB or cisplatin combos, synergistic combos for chromothripsis tumors (AID 1671456); conditions: UWB1.289 ovarian carcinoma cells, stronger effect = higher value;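 further: cells exposed to compound for four days; 0% = vehicle DMSO and 100% = killing by high DMSO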
# [5] = growth inhibition, single agents and combos, LFS_MB_2R, cell-based, cisplatin combos, synergistic combos for chromothripsis tumors (AID 1671457); conditions: LFS_MB_2R medulloblastoma cells, stronger effect = higher value;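 further: cells exposed to compound for four days before readout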
# [6] = growth inhibition, MDA-MB-436, cell-based, BGB or cisplatin combos, synergistic combos for chromothripsis tumors (AID 1671458; call rule not given here;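 further: cells exposed for 96 hours; 0% = vehicle DMSO and 100% = killing by high DMSO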); conditions: MDA-MB-436 breast carcinoma growth inhibition, drug combinations, stronger effect = higher value
# [7] = UWB1.289_BRCA1 ovarian cancer growth, cell-based, BGB or cisplatin combinations (AID 1671459); conditions: UWB1.289 BRCA1 ovarian carcinoma, drug combinations, stronger effect = higher value
# [8] = drug combination toxicity in non-malignant astrocytes – cell-based, BGB or cisplatin IC20 combos, cytotoxicity control for chromothriptic childhood tumor combination screen (AID 1671460); conditions: Human astrocytes, viability inhibition, drug combinations, at 0.5 µM, stronger effect = higher value;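 further: cells exposed to compounds for 96 hours before viability readout; 0% = vehicle and 100% = killing control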
# [9] = BT084 cell growth, single and combined drugs, ICGC_MB145, cisplatin and BGB IC40 combos (AID 1671461); conditions: BT084 medulloblastoma cells, drug combinations, stronger effect = higher value;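 further: cells exposed to drugs for 96 hours; 0% = vehicle DMSO and 100% = high DMSO full killing control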
# [10] = RCMB18 cell growth, single agent and combined, cisplatin and BGB IC40 combos (AID 1671462); conditions: RCMB18 medulloblastoma cells, stronger effect = higher value;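 further: cells exposed to compound for four days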
# [11] = CRL1545 cell growth, single agent and combined, cisplatin and BGB IC20 combos (AID 1671464); conditions: CRL1545 osteosarcoma cells, stronger effect = higher value;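 further: cells exposed to compound for 96 hours before readout; 0% = vehicle DMSO and 100% = high DMSO killing control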
# [12] = measured here: combination with cisplatin, at 0.5 µM
smiles,measurement,setting,value
O=C(NC(NC(=S)Nc1ccc(F)c([N+](=O)[O-])c1)C(Cl)(Cl)Cl)C(c1ccccc1)c1ccccc1 (centres undefined),inhibition,[1],-3.27% and 7.66%
same,inhibition,[2]; at 0.5 µM,-40.5% (inactive) and -32.4% (inactive)
same,inhibition,"[2]; measured here: combination with BGB at IC20, at 0.5 µM",-40.4% and -25.9%
same,inhibition,"[2]; measured here: combination with cisplatin at IC20, at 0.5 µM",-32.4% and -44.5%
same,inhibition,[3]; at 0.5 µM,-6.28% (inactive) and -0.79% (inactive)
same,inhibition,"[3]; measured here: combo with BGB at IC20, at 0.5 µM",-4.65% and -5.29%
same,inhibition,"[3]; measured here: combo with cisplatin at IC20, at 0.5 µM",-1.73% and -0.093%
same,inhibition,[4]; at 0.5 µM,1.14% (inactive) and 7.56% (inactive)
same,inhibition,"[4]; measured here: inhibition with BGB combination, at 0.05 µM",-13.3% and -2.68%
same,inhibition,"[4]; measured here: inhibition with cisplatin combination, at 0.05 µM",-5.95% and 6.61%
same,inhibition,[5]; at 0.5 µM,-3.23% (inactive) and -7.87% (inactive)
same,inhibition,[5]; [12],-13.3% and -8.76%
same,inhibition,"[5]; measured here: combination with cisplatin, at 5 µM",-66.9% and -2.51%
same,inhibition,[6]; at 0.5 µM,-16.1% (inactive) and -3% (inactive)
same,inhibition,"[6]; measured here: BGB combination, at 0.5 µM",-8.94% and -6.88%
same,inhibition,"[6]; measured here: BGB combination, at 5 µM",-14.6% and -14.8%
same,inhibition,"[6]; measured here: cisplatin combination, at 0.5 µM",-23.9% and -0.178%
same,inhibition,"[6]; measured here: cisplatin combination, at 5 µM",-32.1% and -10.9%
same,inhibition,"[7]; BGB combination, concentration series, at 5 µM",0.384% and 38.2%
same,inhibition,[7]; at 0.5 µM,2.79% (inactive) and 5.22% (inactive)
same,inhibition,"[7]; cisplatin combination, concentration series, at 5 µM",64.5% and 45%
same,inhibition,[8],6.11% (inactive) and 4.43% (inactive)
same,inhibition,[8]; measured here: combo with BGB IC20,7.77% and 5.34%
same,inhibition,[8]; measured here: combo with cisplatin IC20,14.5% and -0.76%
same,inhibition,[9]; at 0.5 µM,-8.03% (inactive) and 6.1% (inactive)
same,inhibition,"[9]; cisplatin combination, at 0.5 µM",5.04% and -12.2%
same,inhibition,"[9]; cisplatin combination, at 5 µM",12.2% and 15.1%
same,inhibition,"[9]; measured here: BGB IC40 combination 0.05 uM, at 0.05 µM",8.16% and -30.4%
same,inhibition,"[9]; single agent, at 5 µM",13.4% and 28.8%
same,inhibition,[10]; at 0.5 µM,-8.16% (inactive) and -14.2% (inactive)
same,inhibition,"[10]; cisplatin combo, at 5 µM",-16.1% and 2.1%
same,inhibition,"[10]; measured here: BGB IC40 combination, at 0.05 µM",-2.84% and -11.5%
same,inhibition,[10]; [12],8.34% and 10.3%
same,inhibition,"[10]; single agent, at 5 µM",-30.9% and -16.7%
same,inhibition,[11]; at 0.5 µM,6.4% (inactive) and -19.7% (inactive)
same,inhibition,"[11]; measured here: with BGB IC20 combination, at 0.5 µM",25.3% and -10.2%
same,inhibition,"[11]; measured here: with cisplatin IC20 combination, at 0.5 µM",-5.35% and -26.5%
same,inhibition,"[11]; single agent, at 0.05 µM",5.52% and 12.5%
same,inhibition,"[11]; single agent, at 5 µM",4.21% and -26.5%
